In PubChem BioAssay (NCI):
Compounds without any hit were thinned out: in the full panel of roughly 79,000, 15% have a hit. Unmarked numbers belong to inactive results. Activity calls are given as the source filed them. No stated cut-off is given here; in the data, active means growth inhibition above about 70%; inactive means the rest.

Key:
[1] = NCI Yeast Anticancer Drug Screen. Data for the rad52 strain (AID 147);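 further: 0% = growth of vehicle-treated control cultures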; conditions: S. cerevisiae rad52 mutant growth inhibition, hits give high values
Method in brief: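 Measured: yeast growth inhibition. System: strain with a defined DNA damage repair alteration. Reference: vehicle-treated control cultures.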

[2] = NCI Yeast Anticancer Drug Screen. Data for the wt1 strain (AID 149);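 further: 0% = growth of vehicle-treated wt1 cultures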; conditions: S. cerevisiae wt1 strain (SPY 50644) growth inhibition, hits give high values
Method in brief: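 Measured: growth of wt1 yeast under compound versus vehicle treatment, reported as inhibition.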

[3] = NCI Yeast Anticancer Drug Screen. Data for the rad50EPP+ strain (AID 151);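 further: 0% = growth of vehicle-treated control cultures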; conditions: S. cerevisiae rad50 mutant strain, hits give high values
Method in brief: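 One strain with a rad50 alteration (rad50EPP+) was compound-treated, its growth then compared to that of vehicle controls.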

[4] = NCI Yeast Anticancer Drug Screen. Data for the mgt1 strain (AID 153); conditions: S. cerevisiae mgt1 mutant growth inhibition, hits give high values
Method in brief: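 After exposure of the mgt1 yeast mutant to compound, growth was measured and reported as inhibition compared with vehicle controls.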

[5] = NCI Yeast Anticancer Drug Screen. Data for the rad50 strain (AID 155);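 further: 0% = growth of vehicle-only cultures of the same strain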; conditions: S. cerevisiae rad50 strain growth inhibition, hits give high values
Method in brief: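 Growth of the mutant yeast was measured after compound exposure and referenced to vehicle-treated cultures.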

[6] = NCI Yeast Anticancer Drug Screen. Data for the mec2-1 strain (AID 157); conditions: S. cerevisiae mec2-1 strain, hits give high values
Method in brief: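 Test agents were screened against the mec2-1 yeast strain, with defined DNA repair or cell cycle alteration. Growth was scored as inhibition against vehicle-only controls.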

[7] = NCI Yeast Anticancer Drug Screen. Data for the rad14 strain (AID 159);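 further: 0% = growth of vehicle-treated control cultures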; conditions: S. cerevisiae rad14 strain growth inhibition, hits give high values
Method in brief: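 Here, inhibition of yeast growth was measured after compound exposure, using a strain with a genetic defect in DNA damage repair and vehicle-treated cultures as the reference.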

[8] = NCI Yeast Anticancer Drug Screen. Data for the sgs1 mgt1 strain (AID 161);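 further: 0% = growth of cultures given vehicle only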; conditions: S. cerevisiae sgs1 mgt1 strain, hits give high values
Method in brief: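 Inhibition of yeast growth, normalised to vehicle-treated controls, is reported for a strain bearing genetic alterations in DNA damage repair.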

[9] = NCI Yeast Anticancer Drug Screen. Data for the CLN2oe strain (AID 163);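 further: 0% = growth of vehicle-only control cultures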; conditions: S. cerevisiae CLN2oe strain, hits give high values
Method in brief: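 Here, growth inhibition in a cell-cycle-altered yeast strain after compound exposure was quantified against vehicle control growth.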

[10] = NCI Yeast Anticancer Drug Screen. Data for the cln2 rad14 strain (AID 165);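 further: 0% = growth equal to vehicle treated cultures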; conditions: S. cerevisiae cln2 rad14 strain, hits give high values
Method in brief: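 Growth of compound-exposed yeast (cln2 rad14 genotype) measured and expressed as inhibition relative to vehicle.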

[11] = NCI Yeast Anticancer Drug Screen. Data for the bub3 strain (AID 167); conditions: S. cerevisiae bub3 mutant strain, hits give high values
Method in brief: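 Whole-cell yeast assay. The mutant strain was incubated with compounds, and growth inhibition was determined by comparison with vehicle-treated cells.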

[12] = NCI Yeast Anticancer Drug Screen. Data for the wt2 strain (AID 169);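 further: 0% = growth of vehicle-treated yeast cultures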; conditions: S. cerevisiae wt2 strain growth inhibition, hits give high values
Method in brief: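 Genetically defined yeast strains from a DNA-repair/cell-cycle panel were used. Compound-exposed yeast growth was measured, and the inhibition was calculated relative to vehicle treatment.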

[13] = NCI Yeast Anticancer Drug Screen. Data for the mlh1 strain (AID 171);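 further: 0% = growth of vehicle-treated control cultures of the same strain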; conditions: S. cerevisiae mlh1 strain growth inhibition, hits give high values
Method in brief: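 Here the genetically defined yeast mutant is grown with each compound, and the extent to which its growth falls below that of vehicle-exposed cells is reported.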

[14] = NCI Yeast Anticancer Drug Screen. Data for the sgs1 strain (AID 173);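 further: 0% = growth of vehicle-only control cultures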; conditions: S. cerevisiae sgs1 mutant, hits give high values
Method in brief: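 Relative growth inhibition, referenced to vehicle, was determined in a yeast strain with a defined alteration affecting DNA damage repair or cell cycle control after compound exposure.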

[15] = NCI Yeast Anticancer Drug Screen. Data for the mlh1 rad18 strain (AID 175); conditions: S. cerevisiae mlh1 rad18 strain growth inhibition, hits give high values
Method in brief: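 In this whole-cell yeast screen, a strain with altered DNA damage repair is challenged with compound, and its growth is measured against matched vehicle-treated controls.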

[16] = NCI Yeast Anticancer Drug Screen. Data for the rad18 strain (AID 177); conditions: S. cerevisiae rad18 mutant growth inhibition, hits give high values
Method in brief: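 Screen uses a yeast strain with a defined lesion in DNA damage repair; compound effect is read as loss of growth compared to untreated vehicle cultures.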

[17] = at 5.0 µM (retest, dose inferred, filed as 0.5)
[18] = at 50.0 µM (retest, dose inferred, filed as 5.0)

O=C(/C(=C/c1ccc(O)cc1)c1ccccc1)c1ccccc1
growth inhibition ([1]; at 1.2 µM): -52% | growth inhibition ([1]; at 3.7 µM): -55% | growth inhibition ([1]; at 11.0 µM): -14% | growth inhibition ([1]; at 33.0 µM): 99% (active) | growth inhibition ([1]; at 100.0 µM): 93% (active) | growth inhibition ([2]; at 1.2 µM): -22% | growth inhibition ([2]; at 3.7 µM): -13% | growth inhibition ([2]; at 11.0 µM): 35% | growth inhibition ([2]; at 33.0 µM): 98% (active) | growth inhibition ([2]; at 100.0 µM): 92% (active) | growth inhibition ([3]; at 1.2 µM): -5% | growth inhibition ([3]; at 3.7 µM): -2% | growth inhibition ([3]; at 11.0 µM): 1% | growth inhibition ([3]; at 33.0 µM): 15% | growth inhibition ([3]; at 100.0 µM): 9% | growth inhibition ([4]; at 1.2 µM): -4% | growth inhibition ([4]; at 3.7 µM): -2% | growth inhibition ([4]; at 11.0 µM): 51% | growth inhibition ([4]; at 33.0 µM): 99% (active) | growth inhibition ([4]; at 100.0 µM): 89% (active) | growth inhibition ([5]; at 1.2 µM): -8% | growth inhibition ([5]; at 3.7 µM): -2% | growth inhibition [5, 17]: 27% | growth inhibition ([5]; at 11.0 µM): 53% | growth inhibition ([5]; at 33.0 µM): 98% (active) | growth inhibition [5, 18]: 98% (active) | growth inhibition ([5]; at 50.0 µM): 87.5% (active) | growth inhibition ([5]; at 100.0 µM): 93% (active) | growth inhibition ([6]; at 1.2 µM): -27% | growth inhibition ([6]; at 3.7 µM): -20% | growth inhibition [6, 17]: -8% | growth inhibition ([6]; at 11.0 µM): 55% | growth inhibition ([6]; at 33.0 µM): 98% (active) | growth inhibition [6, 18]: 97% (active) | growth inhibition ([6]; at 50.0 µM): 34.5% | growth inhibition ([6]; at 100.0 µM): 85% (active) | growth inhibition ([7]; at 1.2 µM): -2% | growth inhibition ([7]; at 3.7 µM): 0% | growth inhibition ([7]; at 11.0 µM): 13% | growth inhibition ([7]; at 33.0 µM): 99% (active) | growth inhibition ([7]; at 100.0 µM): 94% (active) | growth inhibition [8, 17]: 39% | growth inhibition [8, 18]: 97% (active) | growth inhibition ([8]; at 50.0 µM): 93% (active) | growth inhibition ([9]; at 1.2 µM): 8% | growth inhibition ([9]; at 3.7 µM): 10% | growth inhibition ([9]; at 11.0 µM): 61% | growth inhibition ([9]; at 33.0 µM): 99% (active) | growth inhibition ([9]; at 100.0 µM): 93% (active) | growth inhibition [10, 17]: 20% | growth inhibition [10, 18]: 97% (active) | growth inhibition ([10]; at 50.0 µM): 92.5% (active) | growth inhibition ([11]; at 1.2 µM): 22% | growth inhibition ([11]; at 3.7 µM): 12% | growth inhibition [11, 17]: 2% | growth inhibition ([11]; at 11.0 µM): 82% (active) | growth inhibition ([11]; at 33.0 µM): 99% (active) | growth inhibition [11, 18]: 98% (active) | growth inhibition ([11]; at 50.0 µM): 91.3% (active) | growth inhibition ([11]; at 100.0 µM): 90% (active) | growth inhibition ([12]; at 1.2 µM): -38% | growth inhibition ([12]; at 3.7 µM): -31% | growth inhibition ([12]; at 11.0 µM): 33% | growth inhibition ([12]; at 33.0 µM): 98% (active) | growth inhibition ([12]; at 100.0 µM): 93% (active) | growth inhibition ([13]; at 1.2 µM): 6% | growth inhibition ([13]; at 3.7 µM): 24% | growth inhibition ([13]; at 11.0 µM): 68% | growth inhibition ([13]; at 33.0 µM): 98% (active) | growth inhibition ([13]; at 100.0 µM): 88% (active) | growth inhibition ([14]; at 1.2 µM): -18% | growth inhibition ([14]; at 3.7 µM): -13% | growth inhibition ([14]; at 11.0 µM): 16% | growth inhibition ([14]; at 33.0 µM): 98% (active) | growth inhibition ([14]; at 100.0 µM): 93% (active) | growth inhibition [15, 17]: 0% | growth inhibition [15, 18]: 98% (active) | growth inhibition ([15]; at 50.0 µM): 84% (active) | growth inhibition ([16]; at 1.2 µM): -29% | growth inhibition ([16]; at 3.7 µM): -33% | growth inhibition ([16]; at 11.0 µM): 17% | growth inhibition ([16]; at 33.0 µM): 98% (active) | growth inhibition ([16]; at 100.0 µM): 86% (active)
